This is part of a sample that, as a whole, favours compounds with a hit. Of some 83,000 tested, about 20% had one in any assay.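 For each line, cells grew in 96-well plates with the test compound present at a single concentration for 48 hours.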 Unmarked numbers belong to inactive results. Calls of active or inactive are those of the source. The calls were made as follows: active = growth percent below 10; inactive = the rest.
Assays:
Test in all cases: NCI-60 one-dose screen, 48 h (100 = growth as untreated, 0 = no growth, -100 = all killed)
Conditions in all cases: 10 µM unless noted
NCI-H23 lung = system: NCI-H23 lung
NCI-H226 lung = system: NCI-H226 lung
NCI-H322M lung = system: NCI-H322M lung
HOP-62 NSCLC = system: HOP-62 NSCLC
NCI-H460 lung = system: NCI-H460 lung
HOP-92 NSCLC = system: HOP-92 NSCLC
NCI-H522 lung = system: NCI-H522 lung
A549/ATCC NSCLC = system: A549/ATCC NSCLC
786-0 renal = system: 786-0 renal
COLO 205 colon = system: COLO 205 colon
DU-145 prostate = system: DU-145 prostate
K-562 leukemia = system: K-562 leukemia
MALME-3M melanoma = system: MALME-3M melanoma
MDA-MB-231 breast = system: MDA-MB-231 breast
SF-268 CNS = system: SF-268 CNS
SF-295 CNS = system: SF-295 CNS
SF-539 CNS = system: SF-539 CNS
UACC-257 melanoma = system: UACC-257 melanoma
RXF 393 renal = system: RXF 393 renal
M14 melanoma = system: M14 melanoma

SMILES	growth (NCI-H23 lung)	growth (NCI-H226 lung)	growth (NCI-H322M lung)	growth (HOP-62 NSCLC)	growth (NCI-H460 lung)	growth (HOP-92 NSCLC)	growth (NCI-H522 lung)	growth (A549/ATCC NSCLC)	growth (786-0 renal)	growth (COLO 205 colon)	growth (DU-145 prostate)	growth (K-562 leukemia)	growth (MALME-3M melanoma)	growth (MDA-MB-231 breast)	growth (SF-268 CNS)	growth (SF-295 CNS)	growth (SF-539 CNS)	growth (UACC-257 melanoma)	growth (RXF 393 renal)	growth (M14 melanoma)
O[C@H]1CO[C@H]2[C@@H]1OC[C@@H]2Oc1ccc(Nc2nc(Nc3ccc(F)c(Cl)c3)ncc2F)cc1Cl	101%	96.9%	101%	118%	106%	101%	98.4%	102%	97.7%	116%	117%	115%	100%	95.4%	103%	92.1%	95%	106%	–	–
COc1ccc(/C(C)=C(\c2ccc(Cl)cc2)c2ccc(OCCN3CCCCCC3)cc2)cc1F	54.1%	71%	83.3%	36.3%	8.63% (active)	73.3%	65.9%	55%	4.15% (active)	22.3%	67.5%	1.96% (active)	-3.61% (active)	55.1%	68.3%	-7.79% (active)	24.5%	39%	–	–
CCN(CC)CCOc1ccc(/C(=C(\C)c2ccc(OC)c(F)c2)c2ccc(Cl)cc2)cc1	80.8%	102%	85.1%	78.5%	61.1%	82%	86.1%	59.7%	68.2%	42.2%	84%	19%	55.9%	87.6%	87.4%	61.6%	24.5%	68.4%	–	–
Cc1nc(Nc2ccc(S(=O)(=O)Nc3cc(C)on3)cc2)c2ccccc2n1	107%	99.7%	104%	101%	112%	89%	86.3%	108%	98.3%	116%	112%	99.9%	93.2%	108%	99.5%	95.4%	97.6%	103%	–	–
COc1ccc(/C=C2\COc3ccc(O)cc3C2=O)cc1OC	105%	97%	90.4%	76%	67.6%	59.1%	35.2%	91.2%	88.2%	93.9%	65.7%	8.84% (active)	92.6%	87.5%	93.1%	103%	83.2%	80.2%	–	–
Cc1nc(Nc2ccc(NC(=S)Nc3ccccc3)cc2)nc2nc(SCc3ccccc3)[nH]c(=O)c12	101%	82.6%	173%	95.2%	107%	82.4%	40.5%	57.9%	99.1%	126%	104%	72.1%	–	76.9%	98.4%	169%	63.3%	74.8%	-24% (active)	–
CN(C)CCn1cc(-c2ccc3c(Nc4ccc(CC(=O)Nc5cccc(F)c5)cc4)ncnc3c2)cn1	-57.2% [30 µM] (active)	-36.7% [30 µM] (active)	-94.5% [30 µM] (active)	-23.2% [30 µM] (active)	-74.1% [30 µM] (active)	-28.8% [30 µM] (active)	-30.5% [30 µM] (active)	-41.4% [30 µM] (active)	-50.8% [30 µM] (active)	-61.8% [30 µM] (active)	-95.8% [30 µM] (active)	-29.2% [30 µM] (active)	-92% [30 µM] (active)	-85.7% [30 µM] (active)	-61.7% [30 µM] (active)	-79.8% [30 µM] (active)	-94.2% [30 µM] (active)	-59.7% [30 µM] (active)	–	–
CCCCOc1nc2ccc(Cl)cc2cc1/C=C/C(=O)/C=C1/CC(c2cc3cc(Cl)ccc3nc2OCCCC)Nc2ccccc2N1 (stereo unspecified)	87.2%	90.8%	103%	94.8%	85%	77.3%	90.4%	94.2%	99.1%	90.9%	103%	91.7%	79.4%	81%	97.9%	96.2%	91.9%	100%	–	–
O=c1[nH]nc(-c2ccc(Cl)cc2)cc1Cc1ccccc1	92.3%	79.9%	155%	90.5%	104%	86.2%	35%	42.1%	96.9%	116%	104%	79%	–	79.5%	99.4%	89.6%	65.2%	84.3%	3.35% (active)	–
Cc1c(C(=O)O)nnn1-c1nccs1	94.5%	95.9%	99.8%	84.1%	98.5%	82.4%	77.9%	79.2%	97.1%	107%	104%	–	102%	91.6%	102%	101%	92%	80.8%	112%	–
CN(C)CCN1C(=O)c2cccc3c(-c4ccc(-c5nc6c7ccccc7c7ccccc7c6[nH]5)cc4)ccc(c23)C1=O	109%	101%	114%	106%	111%	71.3%	94.2%	90.4%	18.2%	105%	102%	28.5%	110%	89.1%	105%	105%	92.7%	110%	–	–
COc1cccc(/C=C2\COc3ccc(O)cc3C2=O)c1OC	86.6%	95.2%	90.5%	88.4%	67.8%	86.8%	28.7%	105%	86.1%	92.1%	45.1%	5.8% (active)	73.9%	85.1%	85%	95.7%	72.2%	83.3%	–	–
C[C@]12CCC(=O)C[C@H]1CC[C@@H]1[C@@H]2CC[C@@]2(C)[C@H]1CC[C@]2(O)C(=O)CO	107%	94.2%	103%	105%	107%	93.2%	89.4%	122%	105%	100%	108%	114%	–	99.6%	96%	113%	103%	129%	108%	–
N#Cc1c(N)nc2c(nnn2-c2cccc(C(F)(F)F)c2)c1N	86.6%	92.4%	89.8%	80.5%	95.9%	77.6%	75.2%	78%	101%	104%	99%	–	121%	78.3%	91.9%	95.6%	96.9%	103%	92.7%	–
CCOC(=O)c1nnn(C(Cc2ccccc2Cl)C(=O)OCC)c1C (stereo unspecified)	105%	103%	108%	93.4%	101%	93.5%	68.9%	82.6%	102%	105%	109%	–	117%	104%	111%	111%	107%	83.6%	109%	–
COc1cc(NC(=O)c2cccc(-c3cc(=O)c4c(OC)c(OC)c(OC)cc4o3)c2)cc(OC)c1OC	48.8%	58.5%	69.5%	37.5%	30%	24.7%	34.7%	43.5%	31.8%	44.3%	54.3%	27.6%	56.4%	–	67.1%	45%	52.6%	52.8%	53.2%	–
Nc1c(C(=O)Nc2ccccc2)sc2nc3c(cc12)CCCCCC3	22.5%	27%	29.2%	15.5%	4.61% (active)	76.5%	-11.6% (active)	15%	10.4%	-17% (active)	18.6%	7.92% (active)	31.3%	–	36.6%	-0.47% (active)	-41.8% (active)	44.9%	-38.7% (active)	–
COc1cc(-c2ncn(/C=C\c3nnco3)n2)cc(C(F)(F)F)c1	26.6%	-0.243% (active)	8.72% (active)	39.8%	0.25% (active)	61.4%	-11.4% (active)	16.7%	5.1% (active)	0.0945% (active)	18.4%	6.9% (active)	2.52% (active)	–	10.9%	53.6%	6.11% (active)	53%	-26.2% (active)	–
Cc1nc(-c2ccccc2)cc2c(O)c(C(=O)N/N=C/c3ccc(N(C)C)cc3)[nH]c(=O)c12	78.1%	107%	90.5%	77.3%	94.9%	32%	72.7%	40.5%	79.2%	109%	75.1%	62.6%	98.2%	71.7%	81.7%	94.1%	69.7%	106%	–	–
COc1ccc(N(C)c2nc(Cl)nc3cnn(C)c23)cc1	34.4%	1% (active)	34.1%	21.9%	7.51% (active)	28.6%	-27.6% (active)	10.8%	8.74% (active)	-68.3% (active)	7.13% (active)	–	75.3%	19.2%	29.1%	17.9%	-9.34% (active)	38.1%	44.8%	–
C[C@@H]1CC[C@@H]2[C@@H]1[C@H](OC(=O)/C=C/c1ccccc1)[C@]1(CCCOCCOCCOCCOC(=O)CCCC[C@@H]3SC[C@@H]4NC(=O)N[C@@H]43)C[C@@H](OC(=O)CO)[C@@]2(C)O1	102%	105%	92.6%	99.3%	106%	108%	85%	97.7%	97.6%	112%	103%	–	99.6%	106%	102%	107%	103%	109%	108%	–
COc1ccc(/C=C2\COc3ccc(O)c(O)c3C2=O)c(OC)c1	78.8%	92.4%	73.7%	72.9%	72.4%	91.5%	-17% (active)	62.9%	61.1%	107%	67.2%	14%	32.9%	56.6%	54.8%	95.6%	49.5%	54.4%	–	–
CCCCNC(=O)c1cc(NCc2cc(O)ccc2O)ccc1O	93.4%	106%	91.3%	84.4%	106%	67.7%	-55.7% (active)	77.1%	80.4%	108%	99.7%	–	108%	84%	84.1%	101%	62.2%	68.9%	83.7%	–
O=c1oc2ccc(Cl)cc2cc1-c1cs/c(=N/N=C\c2ccc(Cl)cc2)n1/N=C/c1ccc(Cl)cc1	99.7%	102%	97.9%	109%	105%	98%	75.2%	89.3%	97.9%	109%	108%	–	98.9%	101%	104%	108%	107%	95.1%	113%	–
O=C(NCc1cn(Cc2cccc(Oc3ccccc3)c2)nn1)c1cccnc1NCc1ccc(Cl)cc1	20.6%	12.5%	54.5%	40.7%	17.1%	22.1%	20.8%	22.5%	38%	–	15%	11.8%	48.2%	25.4%	45.3%	19.7%	-15.3% (active)	47.3%	3.54% (active)	6.76% (active)

Reference: PubChem BioAssay (NCI)
